Assay results from PubChem BioAssay (NCI).
“And” between values parts separate entries of the source, which are not always exact repeats. Identical values can stand only once. Compounds without any hit were thinned out: in the full panel of roughly 83,000, 20% have a hit.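 Results are percent growth after 48 hours of single-concentration exposure. 100 means growth as in untreated cells, lower positive values show inhibition; negative values down to -100 show cell death.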 The source made the active and inactive calls. Rule for the calls: active = growth percent below 10; inactive = the rest.

Experiments:
Test in all cases: NCI-60 one-dose screen, 48 h (100 = growth as untreated, 0 = no growth, -100 = all killed)
Settings in all cases: 10 µM
[1] = tested on: NCI-H23 lung
[2] = tested on: NCI-H226 lung
[3] = tested on: HOP-62 NSCLC
[4] = tested on: NCI-H460 lung
[5] = tested on: HOP-92 NSCLC
[6] = tested on: A549/ATCC NSCLC
[7] = tested on: 786-0 renal
[8] = tested on: COLO 205 colon
[9] = tested on: NCI-H522 lung
[10] = tested on: NCI-H322M lung

## COc1cc([N+](=O)[O-])c2ncccc2c1[N+](=O)[O-]
[1]
  growth: 73.4% (inactive)
[2]
  growth: 77.1% (inactive)
[3]
  growth: 105% (inactive)
[4]
  growth: 87.3% (inactive)
[5]
  growth: 95.7% (inactive)
[6]
  growth: 97.9% (inactive)
[7]
  growth: 77.7% (inactive)

## CN(C)CC1(N)C(=O)NC(=O)NC1=O
[1]
  growth: 98.6% (inactive)
[2]
  growth: 87.7% (inactive)
[3]
  growth: 98.1% (inactive)
[4]
  growth: 107% (inactive)
[5]
  growth: 112% (inactive)
[7]
  growth: 102% (inactive)

## NNc1ccccc1
[1]
  growth: 108% (inactive)
[2]
  growth: 96.3% (inactive)
[3]
  growth: 85.4% (inactive)
[4]
  growth: 60.4% (inactive)
[6]
  growth: 84.3% (inactive)
[7]
  growth: 79.7% (inactive)
[8]
  growth: 85.4% (inactive)

## COc1cc(/C=C/[N+](=O)[O-])cc(OC)c1OC
[1]
  growth: 45% (inactive)
[3]
  growth: 16.8% (inactive)
[4]
  growth: 6.31% (active)
[5]
  growth: 58.1% (inactive)
[9]
  growth: -54.8% (active)
[6]
  growth: 54.2% (inactive)
[7]
  growth: -48% (active)

## COc1ccc(/C=C(\C)[N+](=O)[O-])cc1OC
[1]
  growth: 64.7% (inactive)
[2]
  growth: 68.9% (inactive)
[3]
  growth: 63% (inactive)
[5]
  growth: -9.49% (active)
[9]
  growth: -69.4% (active)
[7]
  growth: -44.2% (active)

## N#CCc1ccccc1
[1]
  growth: 102% (inactive)
[2]
  growth: 96.3% (inactive)
[3]
  growth: 97.4% (inactive)
[4]
  growth: 106% (inactive)
[5]
  growth: 82.2% (inactive)
[6]
  growth: 101% (inactive)
[7]
  growth: 101% (inactive)

## C[C@@H]1C[C@@H]([C@H](O)CC2CC(=O)NC(=O)C2)C(=O)[C@@H](C)C1
[1]
  growth: -3.78% (active)
[2]
  growth: 11.6% (inactive)
[3]
  growth: 3.86% (active)
[4]
  growth: 4.51% (active)
[9]
  growth: -15.6% (active)
[7]
  growth: 0.349% (active)
[8]
  growth: -14.9% (active)

## [O-][n+]1ccccc1S
[1]
  growth: 73.5% (inactive)
[2]
  growth: 95.8% (inactive)
[3]
  growth: 58% (inactive)
[4]
  growth: 8.67% (active)
[5]
  growth: 97.1% (inactive)
[6]
  growth: 30.4% (inactive)
[7]
  growth: 46.3% (inactive)

## COc1ccccc1[As]=[As]c1ccccc1OC (stereo not drawn)
[1]
  growth: -86.8% (active)
[2]
  growth: -93.5% (active)
[3]
  growth: -94.8% (active)
[4]
  growth: -42.6% (active)
[5]
  growth: -85.1% (active)
[7]
  growth: -94.7% (active)

## [Cl][Hg][c]1ccc(Cl)s1
[1]
  growth: 51.1% (inactive)
[2]
  growth: 50.1% (inactive)
[3]
  growth: 87.8% (inactive)
[4]
  growth: 83.7% (inactive)
[5]
  growth: -70% (active)
[6]
  growth: 97.2% (inactive)
[7]
  growth: -54.5% (active)
[8]
  growth: -81.2% (active)

## COc1cc2c(c(OC)c1OC)-c1ccc(O)c(=O)cc1[C@@H](NC(C)=O)CC2
[1]
  growth: 65.1% (inactive)
[2]
  growth: 68.9% (inactive)
[3]
  growth: 28.9% (inactive)
[4]
  growth: 24.6% (inactive)
[7]
  growth: 68.9% (inactive)
[8]
  growth: 72.6% (inactive)

## COc1cc(/C=C(/C)[N+](=O)[O-])ccc1O
[1]
  growth: 61.1% (inactive) and 81.4% (inactive)
[2]
  growth: 86.7% (inactive) and 91% (inactive)
[3]
  growth: 55.6% (inactive) and 47.6% (inactive)
[4]
  growth: 43% (inactive) and 21.5% (inactive)
[5]
  growth: 41.3% (inactive)
[7]
  growth: 50% (inactive) and -13.4% (active)

## CC/C(=C/c1ccc(OC)cc1OC)[N+](=O)[O-]
[1]
  growth: 59% (inactive)
[2]
  growth: 111% (inactive)
[3]
  growth: 74% (inactive)
[4]
  growth: 49.5% (inactive)
[7]
  growth: -53% (active)
[8]
  growth: -40.7% (active)

## Cc1ccc(NC(=O)CBr)cc1
[1]
  growth: 91.7% (inactive)
[2]
  growth: 103% (inactive)
[4]
  growth: 105% (inactive)
[5]
  growth: 96% (inactive)
[7]
  growth: 107% (inactive)

## S=C=NCCc1ccccc1
[1]
  growth: 20% (inactive)
[2]
  growth: 85.8% (inactive)
[3]
  growth: 85.2% (inactive)
[4]
  growth: 58.5% (inactive)
[5]
  growth: 56.5% (inactive)
[7]
  growth: 71.5% (inactive)

## NC(=O)c1cc([N+](=O)[O-])c(Cl)c([N+](=O)[O-])c1Cl
[1]
  growth: 25.6% (inactive)
[2]
  growth: 59.7% (inactive)
[3]
  growth: 35.9% (inactive)
[4]
  growth: 72.2% (inactive)
[5]
  growth: -52.2% (active)
[7]
  growth: 13.2% (inactive)
[8]
  growth: -54.1% (active)

## [Cl][Sn]([c]1ccccc1)([c]1ccccc1)[c]1ccccc1
[1]
  growth: -71.6% (active)
[2]
  growth: -62% (active)
[3]
  growth: -88.4% (active)
[4]
  growth: -66% (active)
[5]
  growth: -85.6% (active)
[6]
  growth: -93.6% (active)
[7]
  growth: -93.4% (active)

## CC/C(=C/c1ccc(OC)cc1)[N+](=O)[O-]
[1]
  growth: 51.8% (inactive)
[2]
  growth: -12.5% (active)
[3]
  growth: 78.1% (inactive)
[4]
  growth: 52.7% (inactive)
[9]
  growth: -47.7% (active)
[6]
  growth: 62.3% (inactive)
[7]
  growth: -83.5% (active)

## Cc1cc(C(C)(C)c2ccc(O)c(C)c2)ccc1O
[1]
  growth: 97.4% (inactive)
[2]
  growth: 107% (inactive)
[3]
  growth: 97.4% (inactive)
[4]
  growth: 110% (inactive)
[5]
  growth: 110% (inactive)
[7]
  growth: 102% (inactive)
[8]
  growth: 100% (inactive)

## COc1cc(/C=C/[N+](=O)[O-])cc(Br)c1OC
[1]
  growth: -67.9% (active)
[2]
  growth: -18.3% (active)
[3]
  growth: 59.5% (inactive)
[5]
  growth: 72.6% (inactive)
[9]
  growth: -71.5% (active)
[6]
  growth: 57.2% (inactive)
[7]
  growth: -56.7% (active)
[8]
  growth: 17.5% (inactive)

## [Cl][Hg][c]1ccc2ccccc2c1
[1]
  growth: -67.1% (active)
[2]
  growth: -20.6% (active)
[3]
  growth: -79.9% (active)
[4]
  growth: -4.3% (active)
[9]
  growth: -95.1% (active)
[7]
  growth: -92.2% (active)
[8]
  growth: -87.4% (active)

## CC1CCC2(OC1)OC1C(O)C3C4CCC5CC(OC6OC(CO)C(OC7OC(CO)C(O)C(OC8OCC(O)C(O)C8O)C7OC7OC(CO)C(O)C(OC8OC(CO)C(O)C(O)C8O)C7O)C(O)C6O)C(O)CC5(C)C4CCC3(C)C1C2C (stereo not drawn)
[1]
  growth: -51.5% (active)
[2]
  growth: -50.1% (active)
[3]
  growth: -95.3% (active)
[4]
  growth: 5.81% (active)
[5]
  growth: -3.92% (active)
[7]
  growth: -92% (active)

## Cc1cc(C)c(C[N+](C)(C)C)c(C)c1C
[1]
  growth: 3.56% (active)
[2]
  growth: 11.7% (inactive)
[3]
  growth: 5.53% (active)
[4]
  growth: 5.07% (active)
[6]
  growth: 5.53% (active)
[7]
  growth: 4.58% (active)

## Oc1c(Cl)cc(Cl)c2ccccc12.[Cu+2]
[1]
  growth: 91.4% (inactive)
[10]
  growth: 92.1% (inactive)
[3]
  growth: 108% (inactive)
[4]
  growth: 99.4% (inactive)
[5]
  growth: 104% (inactive)
[9]
  growth: 71.2% (inactive)
[7]
  growth: 116% (inactive)
[8]
  growth: 102% (inactive)

## Oc1c(I)cc(I)cc1I
[2]
  growth: 98.6% (inactive)
[10]
  growth: 110% (inactive)
[3]
  growth: 103% (inactive)
[4]
  growth: 105% (inactive)
[5]
  growth: 106% (inactive)
[6]
  growth: 106% (inactive)
[8]
  growth: 116% (inactive)

## COC12C(COC(N)=O)C3=C(C(=O)C(C)=C(N)C3=O)N1CC1C2N1C (stereo not drawn)
[1]
  growth: 6.66% (active)
[2]
  growth: 64.2% (inactive)
[3]
  growth: 32.3% (inactive)
[4]
  growth: -6.38% (active)
[5]
  growth: -0.595% (active)
[7]
  growth: 31.1% (inactive)
